The record followed here is PubChem BioAssay (NCATS).

Inconclusive results are not listed. Unmarked numbers belong to inactive results. Active and inactive are the calls of the source. Calls follow the shape of the dose curve; as a rule, active = well fitted inhibition curve with a large enough effect; inconclusive = small, poorly fitted or top-dose-only effect; inactive = flat fitted curve, though single readings scatter.
% is scaled to controls: 0 for no effect and ±100 for the full control effect; potency is read from the fitted curve at half-maximal effect.

The subject of the test is NIH3T3. Put plainly: Cytotoxic Profiling of Annotated Libraries Using Quantitative High-Throughput Screening (AID 1296008). Also: nearly all actives have a fitted effect of over 60% in size. The note with it: Five cell lines viability, CellTiter-Glo ATP luminescence, 48-72 h; max response: hits give low values. The gist of the method:
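Cells exposed to compounds for 48 or 72 hr at 37 degrees Celsius. Viability read as ATP-coupled luminescence with CellTiter-Glo after 10 min at room temperature.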
On the technique in general: ATP-based viability assays read luminescence as a measure of living cells.
For the molecule `CC(C)c1cc(C(=O)N2CC[C@H](NC(=O)C3CC3)C2)n[nH]1`, the max response is -25.5%.

Turning to `CC(Cc1cc2c(c(C(N)=O)c1)N(CCCO)CC2)NCCOc1ccccc1OCC(F)(F)F` (centres undefined), the max response is 2.09%.

For the molecule `CCC(C)C(=O)OC1CC(O)C23C4OCC5(C(O)CC2C1(C)C(O)O4)C3C(=O)C(O)C1(C)C(O)(c2ccoc2)CC2OC251` (centres undefined), the Potency is 3060 nM (active).

Consider `C=C(CCC1=C(C)[C@H]2[C@H](CC3[C@@H]4CC=C5C[C@@H](O)C[C@@H](O)[C@]5(C)C4[C@H](O)C[C@@]32C)O1)CO[C@@H]1O[C@H](CO)[C@@H](O)[C@H](O)[C@H]1O` (some centres undefined), for which the max response is 0.743%.

With `COc1c2cc(c(O)c1OC)-c1cc(ccc1O)CCC(O)CCCC2` (centres undefined), the max response is -1.69%.

With `Cc1cc(C)c2c(N)c(C(=O)NCc3ccc(Cl)cc3)sc2n1`, the max response was -1.38%.

`NC1CCC(Nc2cc(-c3cccc(NCc4cccc(F)c4)n3)c(Cl)cn2)CC1` (centres undefined): the Potency was 1160 nM (active).

For `O=C(NCc1ccc(S(=O)(=O)c2cc(F)cc(F)c2)cc1)c1ccc2nccn2c1`, the Potency was 46.1 nM (active).

As for `CCCNc1ccc2ncc(-c3ccc4[nH]ncc4c3)n2n1`, the Potency was 3260 nM (active).

On to `CC(C)=CCC/C(C)=C/Cc1ccc(O)c(C2OC(=O)c3cc(C(=O)O)cc(O)c32)c1O` (centres undefined), for which the max response is 0.065%.

On to `Cn1nnc(-c2ccc(-c3ccc(N4C[C@H](CO)OC4=O)cc3F)cn2)n1`, for which the outcome was inactive.

Turning to `CO[C@H]1C[C@@H]2CC[C@@H](C)[C@@](O)(O2)C(=O)C(=O)N2CCCC[C@H]2C(=O)O[C@H]([C@H](C)C[C@@H]2CC[C@@H](OP(C)(C)=O)[C@H](OC)C2)CC(=O)[C@H](C)/C=C(\C)[C@@H](O)[C@@H](OC)C(=O)[C@H](C)C[C@H](C)/C=C/C=C/C=C/1C`, the max response was -16.2%.

For `CCC1C(=O)OC23C=C[C@@H]4C(C(=O)O)=CO[C@H](O[C@@H]12)[C@@H]43` (some centres undefined), the max response was 0.895%.

As for `C[C@@H]1COCCN1c1cc(C2(S(C)(=O)=O)CC2)nc(-c2cccc3[nH]ccc23)n1`, the Potency was 2060 nM (active).

With `NC(=O)c1csc(C2OC(CO)C(O)C2O)n1` (centres undefined), the max response is -7.35%.

Regarding `COCCN1CCN(Cc2ccc(-c3n[nH]c4c3C(=O)c3c(NC(=O)NN5CCOCC5)cccc3-4)cc2)CC1`, the Potency is 517 nM (active).

Regarding `CC1OC(OC2C(C)OC(OC3C(O)C(CO)OC(O[C@H]4CC[C@@]5(C)C(CC[C@]6(C)C5CC=C5C7[C@@H](C)[C@H](C)CC[C@]7(C(=O)O)CC[C@]56C(=O)O)C4(C)C)C3O)C(O)C2O)C(O)C(O)C1O` (some centres undefined), the molecule was classed as inactive.

Turning to `CC(C)c1cc(CNc2nc(Nc3cc(C4CC4)[nH]n3)cc(N3CCN(C)CC3)n2)on1`, the Potency was 461 nM (active).

As to `C=C(F)c1sc(CNCCCNc2cc(=O)c3ccccc3[nH]2)c(C)c1Br`, the max response is -1.77%.

Take `Cc1[nH]c2ccccc2c1C1=C(NCCc2ccc(F)cc2)C(=O)N(C)C1=O`: the Potency is 14600 nM (active).

With `CCCOc1ccc(-c2nc(OC)c3ccccc3n2)cc1`, the max response is 1.75%.

For `O=[N+]([O-])c1cccc2[nH]c(CNc3nc(N4CCOCC4)nc4c3ncn4-c3ccsc3)nc12`, the Potency is 259 nM (active).

For `CC(C)c1nc(-c2ccc(NC(=O)Nc3cccc(C(F)(F)F)c3)c3ccccc23)c2c(N)nccn12`, the Potency was 8200 nM (active).

For the molecule `CCCCC1CCN(CCCC(=O)c2ccccc2C)CC1`, the max response is -22.9%.

Regarding `CCN1CCN(Cc2ccc(NC(=O)c3ccc(C)c(/C=C/c4cnc5[nH]ccc5c4OC)c3)cc2C(F)(F)F)CC1`, the Potency was 5170 nM (active).

`COC1C(CO)OC(n2cnc3c(=O)[nH]cnc32)C1O` (centres undefined): the max response is -5.01%.

Turning to `O=C(C(c1ccccc1)c1ccccc1)N1CCN(CC(O)COc2cccc3ncccc23)CC1` (centres undefined), the max response is -26.9%.

With `COC1=CC(=O)CC(C)C12Oc1cc(OC)cc(O)c1C2=O` (centres undefined), the outcome was inactive.

Take `CC(=O)O[C@@H]1[C@H](O)[C@@H](O[C@@H]2O[C@@H](C)[C@H](O[C@@H]3OC[C@@H](O)[C@H](O[C@@H]4OC[C@@H](O)[C@H](O)[C@H]4O)[C@H]3O)[C@@H](O[C@@H]3O[C@H](CO)[C@@H](O)[C@H](O)[C@H]3O)[C@H]2O)[C@H](OC(=O)[C@]23CCC(C)(C)C[C@H]2C2=CCC4[C@@]5(C)CC[C@H](O[C@@H]6O[C@H](C(=O)O)[C@@H](O)[C@H](O[C@@H]7OC[C@@H](O)[C@H](O)[C@H]7O)[C@H]6O[C@@H]6O[C@H](CO)[C@H](O)[C@H](O)[C@H]6O)[C@@](C)(C=O)C5CC[C@@]4(C)[C@]2(C)CC3)O[C@@H]1C` (some centres undefined): the molecule was called inactive.
